About 7,900 targets were measured; listed, in parts, are those with a hit and a random draw of the rest. About 0.6% of all pairs of compound and target were hits. A number with no mark means an inactive call.
Columns and labels:
Test in all cases: log2 fold change, soluble protein after heating vs DMSO (PISA); higher = thermal stabilisation; K562 cells, 10 uM, 30 min; active = over 0.2 and 3.5 SD of the protein, either way, in both replicates (recomputed)
bafetinib = compound: Cc1ccc(NC(=O)c2ccc(CN3CC[C@H](N(C)C)C3)c(C(F)(F)F)c2)cc1Nc1nccc(-c2cncnc2)n1 [bafetinib]
Summary of the method: (§1)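 For each measurement, 10 μM compound was applied for 30 min to K562 cells at 2×10^6 cells/mL. Aliquots were heated for 3 min across 48°C-58°C, pooled, and extracted in PBS with 0.5% NP-40 at 4°C; the supernatant after 21,000xg for 90 min was soluble protein. This was quantified by TMTpro 16plex LC-MS/MS with channel sums equalised, and thermal stability was reported relative to control samples from duplicates, on a log2 fold-change scale.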

[1] = compound: Cc1cccc(CC(=O)N2CCc3c2ccc(-c2cn(C)c4ncnc(N)c24)c3F)n1
Summary of the method: as §1

nilotinib = compound: Cc1cn(-c2cc(NC(=O)c3ccc(C)c(Nc4nccc(-c5cccnc5)n4)c3)cc(C(F)(F)F)c2)cn1 [nilotinib]
Summary of the method: as §1

[2] = compound: Cc1nc(Nc2n[nH]c3c2CN(C(=O)N[C@H](CN(C)C)c2ccccc2)C3(C)C)c2sccc2n1
Summary of the method: as §1

dasatinib = compound: Cc1nc(Nc2ncc(C(=O)Nc3c(C)cccc3Cl)s2)cc(N2CCN(CCO)CC2)n1 [dasatinib]
Summary of the method: as §1

[3] = compound: Cc1ncc(-c2ccnc(Nc3ccc(S(C)(=O)=O)cc3)n2)n1C(C)C
Summary of the method: as §1

[4] = compound: Cn1cc(-c2ccc3c(c2)CCN3C(=O)Cc2cccc(C(F)(F)F)c2)c2c(N)ncnc21
Summary of the method: as §1

[5] = compound: Cn1cc(-c2ccc3nnc(C(F)(F)c4ccc5ncccc5c4)n3n2)cn1
Summary of the method: as §1

tipifarnib = compound: Cn1cncc1[C@@](N)(c1ccc(Cl)cc1)c1ccc2c(c1)c(-c1cccc(Cl)c1)cc(=O)n2C [tipifarnib]
Summary of the method: as §1

mubritinib = compound: FC(F)(F)c1ccc(/C=C/c2nc(COc3ccc(CCCCn4ccnn4)cc3)co2)cc1 [mubritinib]
Summary of the method: as §1

[6] = compound: NC(=O)Nc1cc(-c2cccc(F)c2)sc1C(=O)N[C@H]1CCCNC1
Summary of the method: as §1

[7] = compound: NC(=O)c1cnc(N[C@@H]2CCCC[C@@H]2N)nc1Nc1cccc(-n2nccn2)c1
Summary of the method: as §1

[8] = compound: NC1(c2ccc(-c3nc4ccn5c(=O)[nH]nc5c4cc3-c3ccccc3)cc2)CCC1
Summary of the method: as §1

[9] = compound: NCC(=O)Nc1ccc(-n2nc(C(F)(F)F)cc2-c2ccc3c(ccc4ccccc43)c2)cc1
Summary of the method: as §1

entinostat = compound: Nc1ccccc1NC(=O)c1ccc(CNC(=O)OCc2cccnc2)cc1 [entinostat]
Summary of the method: as §1

vorinostat = compound: O=C(CCCCCCC(=O)Nc1ccccc1)NO [vorinostat]
Summary of the method: as §1

citarinostat = compound: O=C(CCCCCCNC(=O)c1cnc(N(c2ccccc2)c2ccccc2Cl)nc1)NO [citarinostat]
Summary of the method: as §1

silmitasertib = compound: O=C(O)c1ccc2c(c1)nc(Nc1cccc(Cl)c1)c1ccncc12 [silmitasertib]
Summary of the method: as §1

[10] = compound: O=C1NC(=O)C(c2cnc3ccccn23)=C1c1cn2c3c(cc(F)cc13)CN(C(=O)N1CCCCC1)CC2
Summary of the method: as §1

[11] = compound: c1cc(OCCN2CCCCC2)cc(-c2n[nH]c3ccc(-c4nnc[nH]4)cc23)c1
Summary of the method: as §1

Chain of UniProt Q99643 (Q99643 whole entry, looked up): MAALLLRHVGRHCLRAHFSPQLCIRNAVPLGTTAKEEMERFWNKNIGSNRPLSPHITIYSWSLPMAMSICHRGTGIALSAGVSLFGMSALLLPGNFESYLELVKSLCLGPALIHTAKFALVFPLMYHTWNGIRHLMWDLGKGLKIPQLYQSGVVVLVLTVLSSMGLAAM
Chain of UniProt P54136 (P54136 whole entry, looked up): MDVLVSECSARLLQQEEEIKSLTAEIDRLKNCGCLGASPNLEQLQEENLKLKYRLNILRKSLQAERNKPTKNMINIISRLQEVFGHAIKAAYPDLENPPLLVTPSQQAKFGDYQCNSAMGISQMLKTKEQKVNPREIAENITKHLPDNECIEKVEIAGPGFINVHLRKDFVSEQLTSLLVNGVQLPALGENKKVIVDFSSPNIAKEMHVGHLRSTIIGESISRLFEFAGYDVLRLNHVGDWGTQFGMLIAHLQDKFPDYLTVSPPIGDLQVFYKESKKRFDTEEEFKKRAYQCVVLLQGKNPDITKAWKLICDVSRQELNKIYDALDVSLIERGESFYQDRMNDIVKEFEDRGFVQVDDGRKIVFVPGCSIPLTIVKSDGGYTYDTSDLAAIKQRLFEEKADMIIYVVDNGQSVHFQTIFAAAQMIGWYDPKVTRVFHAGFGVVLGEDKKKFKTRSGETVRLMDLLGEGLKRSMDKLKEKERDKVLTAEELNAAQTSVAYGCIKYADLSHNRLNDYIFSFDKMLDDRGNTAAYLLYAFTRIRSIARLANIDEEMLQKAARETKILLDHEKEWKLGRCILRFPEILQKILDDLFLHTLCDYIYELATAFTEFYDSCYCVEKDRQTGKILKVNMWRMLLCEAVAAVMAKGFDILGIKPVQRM
Chain of UniProt Q5JTH9 (Q5JTH9 whole entry, looked up): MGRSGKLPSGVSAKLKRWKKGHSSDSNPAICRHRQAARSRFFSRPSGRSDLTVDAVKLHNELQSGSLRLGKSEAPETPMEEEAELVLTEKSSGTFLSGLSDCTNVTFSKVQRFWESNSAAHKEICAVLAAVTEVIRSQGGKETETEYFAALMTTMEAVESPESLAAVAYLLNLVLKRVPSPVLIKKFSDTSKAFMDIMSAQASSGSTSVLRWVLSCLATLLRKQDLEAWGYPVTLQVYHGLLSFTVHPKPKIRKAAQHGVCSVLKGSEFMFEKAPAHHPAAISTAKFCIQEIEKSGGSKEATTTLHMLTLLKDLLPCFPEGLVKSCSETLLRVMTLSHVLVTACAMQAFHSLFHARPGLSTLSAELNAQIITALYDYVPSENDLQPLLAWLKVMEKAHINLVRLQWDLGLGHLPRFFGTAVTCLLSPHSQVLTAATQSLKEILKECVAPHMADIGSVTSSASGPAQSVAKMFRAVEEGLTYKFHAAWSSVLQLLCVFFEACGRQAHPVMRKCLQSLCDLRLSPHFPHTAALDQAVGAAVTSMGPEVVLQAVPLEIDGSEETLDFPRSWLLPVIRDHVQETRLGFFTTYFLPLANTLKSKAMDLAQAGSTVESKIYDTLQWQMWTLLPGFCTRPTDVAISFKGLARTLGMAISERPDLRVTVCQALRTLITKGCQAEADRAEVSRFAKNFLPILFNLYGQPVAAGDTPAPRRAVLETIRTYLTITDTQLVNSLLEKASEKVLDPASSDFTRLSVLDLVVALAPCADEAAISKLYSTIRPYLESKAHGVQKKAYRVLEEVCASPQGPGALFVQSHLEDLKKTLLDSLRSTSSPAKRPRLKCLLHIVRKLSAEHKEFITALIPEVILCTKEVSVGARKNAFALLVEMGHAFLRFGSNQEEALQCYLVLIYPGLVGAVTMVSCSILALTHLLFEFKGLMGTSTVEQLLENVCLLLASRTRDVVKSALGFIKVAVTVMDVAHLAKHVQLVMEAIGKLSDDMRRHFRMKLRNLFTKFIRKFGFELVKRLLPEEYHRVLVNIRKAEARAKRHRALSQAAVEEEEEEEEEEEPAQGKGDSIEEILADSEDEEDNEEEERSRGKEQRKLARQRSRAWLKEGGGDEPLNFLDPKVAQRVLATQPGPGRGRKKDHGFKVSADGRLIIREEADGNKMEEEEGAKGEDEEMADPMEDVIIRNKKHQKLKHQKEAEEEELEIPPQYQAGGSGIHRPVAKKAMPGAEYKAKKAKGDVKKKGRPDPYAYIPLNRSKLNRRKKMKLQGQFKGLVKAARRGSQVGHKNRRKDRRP
Chain of UniProt Q9BQY4 (Q9BQY4 whole entry, looked up): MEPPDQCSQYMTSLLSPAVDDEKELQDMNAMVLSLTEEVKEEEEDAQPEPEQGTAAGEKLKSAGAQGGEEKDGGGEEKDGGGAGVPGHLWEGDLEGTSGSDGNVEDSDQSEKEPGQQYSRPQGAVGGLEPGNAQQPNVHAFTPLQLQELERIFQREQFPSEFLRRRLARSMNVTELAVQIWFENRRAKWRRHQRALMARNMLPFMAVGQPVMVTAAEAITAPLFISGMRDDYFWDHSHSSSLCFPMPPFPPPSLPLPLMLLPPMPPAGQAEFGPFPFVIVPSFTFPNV
Chain of UniProt P62070 (P62070 whole entry, looked up): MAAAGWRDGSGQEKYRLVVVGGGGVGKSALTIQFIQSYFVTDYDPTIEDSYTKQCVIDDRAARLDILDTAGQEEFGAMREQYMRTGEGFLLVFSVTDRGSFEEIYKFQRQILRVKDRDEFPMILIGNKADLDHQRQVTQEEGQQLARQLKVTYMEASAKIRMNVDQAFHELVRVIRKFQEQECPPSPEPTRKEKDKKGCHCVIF
Chain of UniProt Q9GZR1 (Q9GZR1 whole entry, looked up): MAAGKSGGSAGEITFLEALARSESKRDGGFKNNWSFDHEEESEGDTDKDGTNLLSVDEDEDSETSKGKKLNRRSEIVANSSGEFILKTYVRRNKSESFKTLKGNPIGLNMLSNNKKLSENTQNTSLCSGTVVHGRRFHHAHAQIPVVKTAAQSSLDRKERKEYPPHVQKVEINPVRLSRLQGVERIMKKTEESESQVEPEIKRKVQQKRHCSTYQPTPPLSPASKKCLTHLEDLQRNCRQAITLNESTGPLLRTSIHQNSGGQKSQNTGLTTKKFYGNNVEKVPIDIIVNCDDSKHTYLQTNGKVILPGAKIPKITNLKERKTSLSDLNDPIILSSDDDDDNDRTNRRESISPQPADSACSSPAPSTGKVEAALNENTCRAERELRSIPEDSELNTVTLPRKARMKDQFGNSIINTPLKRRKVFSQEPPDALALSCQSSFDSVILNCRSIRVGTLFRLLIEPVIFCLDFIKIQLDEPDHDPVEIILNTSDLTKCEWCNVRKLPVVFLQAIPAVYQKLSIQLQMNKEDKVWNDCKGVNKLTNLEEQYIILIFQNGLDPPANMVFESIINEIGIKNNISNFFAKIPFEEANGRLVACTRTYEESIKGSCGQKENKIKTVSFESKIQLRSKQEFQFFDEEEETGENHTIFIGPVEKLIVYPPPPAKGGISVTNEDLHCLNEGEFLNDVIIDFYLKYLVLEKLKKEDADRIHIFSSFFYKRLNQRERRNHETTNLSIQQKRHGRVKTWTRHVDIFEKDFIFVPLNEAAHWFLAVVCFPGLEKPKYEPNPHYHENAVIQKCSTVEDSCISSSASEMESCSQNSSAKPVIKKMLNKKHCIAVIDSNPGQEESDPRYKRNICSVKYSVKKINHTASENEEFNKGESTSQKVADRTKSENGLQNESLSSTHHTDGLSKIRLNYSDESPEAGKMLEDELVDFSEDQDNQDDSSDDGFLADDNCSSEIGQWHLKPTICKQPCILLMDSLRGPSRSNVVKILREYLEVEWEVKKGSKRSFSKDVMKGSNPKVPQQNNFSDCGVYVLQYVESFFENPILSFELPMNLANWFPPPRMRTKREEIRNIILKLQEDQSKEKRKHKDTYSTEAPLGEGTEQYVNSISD
Chain of UniProt Q96DX4 (Q96DX4 whole entry, looked up): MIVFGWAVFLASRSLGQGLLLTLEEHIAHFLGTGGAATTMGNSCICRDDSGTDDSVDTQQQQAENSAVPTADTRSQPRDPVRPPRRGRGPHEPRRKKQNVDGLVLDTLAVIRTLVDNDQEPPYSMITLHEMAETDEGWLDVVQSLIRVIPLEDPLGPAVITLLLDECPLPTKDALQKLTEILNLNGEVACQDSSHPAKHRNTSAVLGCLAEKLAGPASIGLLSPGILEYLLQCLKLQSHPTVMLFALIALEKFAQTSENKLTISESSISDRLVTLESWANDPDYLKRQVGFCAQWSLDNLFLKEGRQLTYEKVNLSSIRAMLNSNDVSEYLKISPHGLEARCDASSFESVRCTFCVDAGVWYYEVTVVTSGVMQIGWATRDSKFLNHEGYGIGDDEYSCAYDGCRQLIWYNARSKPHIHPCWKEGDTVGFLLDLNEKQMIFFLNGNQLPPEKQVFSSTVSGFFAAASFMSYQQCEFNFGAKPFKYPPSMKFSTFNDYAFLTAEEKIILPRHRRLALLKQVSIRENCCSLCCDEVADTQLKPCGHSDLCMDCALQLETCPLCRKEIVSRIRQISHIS

Row | Target | log2 fold change (bafetinib) | log2 fold change [1] | log2 fold change (nilotinib) | log2 fold change [2] | log2 fold change (dasatinib) | log2 fold change [3] | log2 fold change [4] | log2 fold change [5] | log2 fold change (tipifarnib) | log2 fold change (mubritinib) | log2 fold change [6] | log2 fold change [7] | log2 fold change [8] | log2 fold change [9] | log2 fold change (entinostat) | log2 fold change (vorinostat) | log2 fold change (citarinostat) | log2 fold change (silmitasertib) | log2 fold change [10] | log2 fold change [11]
1 | RSPRY1 (UniProt Q96DX4) | 0.052 | -0.05 | 0.012 | -0.037 | -0.036 | 0.01 | 0.007 | -0.049 | 0.093 | -0.039 | -0.054 | 0.051 | -0.104 | 0.061 | -0.016 | -0.02 | -0.075 | 0.028 | -0.072 | -0.008
2 | RAVER1 (UniProt E9PAU2) | -0.155 | 0 | -0.091 | -0.319 | -0.309 | -0.299 | 0.155 | 0.011 | -0.351 | 0.134 | -0.063 | -0.35 | -0.1 | -0.32 | 0.211 | 0.207 | 0.166 | -0.022 | -0.244 | -0.088
3 | RRP12 (UniProt Q5JTH9) | 0.01 | -0.036 | -0.082 | 0.088 | -0.028 | 0.184 | -0.136 | -0.123 | -0.035 | -0.096 | 0.062 | 0.188 | 0.089 | 0.051 | 0.081 | 0.072 | -0.064 | 0.121 | 0.119 | 0.216
4 | SENP6 (UniProt Q9GZR1) | 0.015 | -0.015 | 0.007 | -0.038 | -0.028 | 0.063 | 0.046 | -0.013 | 0.025 | 0.053 | 0.011 | -0.009 | -0.073 | -0.023 | -0.019 | -0.021 | 0.04 | -0.118 | 0.027 | -0.049
5 | SDHC (UniProt Q99643) | 0 | -0.127 | 0.007 | 0.068 | 0.028 | -0.056 | -0.011 | -0.024 | 0.211 | 0.02 | -0.12 | 0.097 | -0.079 | 0.041 | -0.178 | -0.042 | 0.033 | 0.032 | 0 | -0.062
6 | RHOXF2 (UniProt Q9BQY4) | -0.05 | -0.215 (active) | 0.009 | -0.007 | 0.053 | -0.058 | 0.008 | -0.035 | 0.048 | 0.06 | 0.004 | 0.015 | 0.039 | 0.013 | -0.002 | -0.091 | 0.006 | 0.045 | -0.023 | -0.036
7 | RRAS2 isoform 4 (UniProt P62070) | -0.05 | -0.082 | 0.111 | -0.021 | 0.066 | 0.025 | 0.062 | -0.03 | 0.088 | -0.025 | -0.068 | 0.03 | 0.08 | 0.038 | -0.059 | -0.069 | 0.01 | 0.048 | -0.01 | 0.013
8 | RARS (UniProt P54136) | 0.04 | 0.069 | -0.057 | -0.021 | -0.071 | 0.053 | -0.08 | -0.125 | -0.117 | -0.116 | 0.098 | -0.076 | 0.032 | -0.01 | 0.041 | 0.115 | 0.028 | 0.107 | 0.325 | -0.135

Reference: the supplement of paper PMC10849652
